Results from PubChem BioAssay (NCI).
About 83,000 compounds went through this panel and 20% of them were active in at least one assay; those are over-represented in the sample as a whole.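 Activity criterion: percent growth below 10, measured after cells in 96-well plates were exposed to a single compound concentration for 48 hours.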 Calls of active or inactive are those of the source.

Legend:
Experiment in all cases: NCI-60 one-dose screen, 48 h (100 = growth as untreated, 0 = no growth, -100 = all killed)
HCT-15 colon = conditions: 10 µM unless noted
HT29 colon = conditions: 10 µM unless noted
SNB-75 CNS = conditions: 10 µM unless noted
SNB-19 CNS = conditions: 10 µM unless noted
U251 CNS = conditions: 10 µM unless noted
PC-3 prostate = conditions: 10 µM unless noted
SK-MEL-5 melanoma = conditions: 10 µM unless noted
UACC-62 melanoma = conditions: 10 µM unless noted
LOX IMVI melanoma = conditions: 10 µM unless noted
SK-MEL-28 melanoma = conditions: 10 µM unless noted
SK-MEL-2 melanoma = conditions: 10 µM unless noted
EKVX NSCLC = conditions: 10 µM unless noted
SN12C renal = conditions: 10 µM unless noted
UO-31 renal = conditions: 10 µM unless noted
TK-10 renal = conditions: 10 µM unless noted
ACHN renal = conditions: 10 µM unless noted
A498 renal = conditions: 10 µM
HL-60(TB) leukemia = conditions: 10 µM unless noted
CCRF-CEM leukemia = conditions: 10 µM unless noted
CAKI-1 renal = conditions: 10 µM unless noted

Measured: growth

CCCCN1CCCC[C@@H]1C(=O)N[C@H](C(=O)N(C)[C@H](C[C@@H](OC(C)=O)c1nc(C(=O)NC2CCC(C(=O)OC)CC2)cs1)C(C)C)C(C)C (some centres not stated)
active: SNB-75 CNS -4.95% | HL-60(TB) leukemia -30.4% | CCRF-CEM leukemia 5.58%
inactive: HCT-15 colon 30.9% | HT29 colon 14.8% | SNB-19 CNS 24% | U251 CNS 15.5% | PC-3 prostate 29.1% | SK-MEL-5 melanoma 38.4% | UACC-62 melanoma 33.3% | LOX IMVI melanoma 35.6% | SK-MEL-28 melanoma 72.1% | SK-MEL-2 melanoma 35.5% | EKVX NSCLC 34.8% | SN12C renal 46.3% | UO-31 renal 52.8% | TK-10 renal 55.6% | ACHN renal 54.8% | A498 renal 22.3%

CC1=C(CCCNS(C)(=O)=O)C2=C(C)C3(CC3)[C@@](C)(O)C(=O)C2=C1
active: HCT-15 colon 4.29% | HT29 colon -2.04% | SNB-75 CNS -60.6% | SNB-19 CNS 8.19% | U251 CNS 1.79% | PC-3 prostate 6.58% | SK-MEL-5 melanoma -89.8% | UACC-62 melanoma -52.7% | LOX IMVI melanoma 2.21% | SK-MEL-28 melanoma -28.4% | SK-MEL-2 melanoma -44.7% | EKVX NSCLC 1.61% | SN12C renal 8.84% | UO-31 renal -32.6% | TK-10 renal -14.9% | ACHN renal -23.6% | A498 renal -43.2%
inactive: HL-60(TB) leukemia 14% | CCRF-CEM leukemia 90.9%

Oc1c(O)c(Cl)c(Cl)c(Cl)c1Cl
active: UACC-62 melanoma 3.58% | UO-31 renal 3.66%
inactive: HCT-15 colon 26.3% | HT29 colon 62.7% | SNB-75 CNS 36.7% | SNB-19 CNS 29.7% | U251 CNS 38.9% | PC-3 prostate 34.5% | SK-MEL-5 melanoma 22.5% | LOX IMVI melanoma 24.4% | SK-MEL-28 melanoma 51.4% | SK-MEL-2 melanoma 39.1% | EKVX NSCLC 36.6% | SN12C renal 31.6% | TK-10 renal 73.4% | ACHN renal 32.2% | CAKI-1 renal 81.7% | CCRF-CEM leukemia 35.3%

CC1(C)[C@H](O)[C@H](F)C[C@@]2(C)Oc3ccc(C(=O)Nc4ccc5c(c4)NC(=O)C54CCN(CCCCC#N)CC4)cc3C[C@H]12
inactive: HCT-15 colon 45.7% | HT29 colon 16% | SNB-75 CNS 46.8% | SNB-19 CNS 32.2% | U251 CNS 10.6% | PC-3 prostate 24.4% | SK-MEL-2 melanoma 28.8% | EKVX NSCLC 82.1% | SN12C renal 69.9% | UO-31 renal 31.5% | TK-10 renal 59.1% | ACHN renal 43.1% | CAKI-1 renal 56.5% | HL-60(TB) leukemia 30.5% | CCRF-CEM leukemia 13.8%
active: SK-MEL-5 melanoma -60.7% | UACC-62 melanoma -24.4% | LOX IMVI melanoma 7.04% | SK-MEL-28 melanoma 4.12%

Cc1cc(-c2nc3cc(F)ccc3[se]2)cc(F)c1N
inactive: HCT-15 colon 38.2% | HT29 colon 62.5% | SNB-75 CNS 91.9% | SNB-19 CNS 97.2% | U251 CNS 98.7% | PC-3 prostate 72.7% | SK-MEL-5 melanoma 81% | UACC-62 melanoma 85.7% | LOX IMVI melanoma 90% | SK-MEL-28 melanoma 121% | SK-MEL-2 melanoma 101% | EKVX NSCLC 66.4% | SN12C renal 95.5% | UO-31 renal 55.8% | TK-10 renal 57.6% | ACHN renal 79% | A498 renal 74.8% | HL-60(TB) leukemia 87.2% | CCRF-CEM leukemia 85.2%

CCC(C)(C)[C@H](NC(=O)[C@H]1CCCCN1C)C(=O)N(C)[C@H](C[C@@H](OC(C)=O)c1nc(C(=O)N[C@@H](Cc2ccccc2)C[C@H](C)C(=O)O)cs1)C(C)C
active: HCT-15 colon 6.87% | HT29 colon -2.9% | SNB-75 CNS 6.25% | SK-MEL-5 melanoma -18.1% | CCRF-CEM leukemia 2.41%
inactive: SNB-19 CNS 17.8% | U251 CNS 12.1% | PC-3 prostate 24.9% | UACC-62 melanoma 30.9% | LOX IMVI melanoma 16.1% | SK-MEL-28 melanoma 44.6% | SK-MEL-2 melanoma 21.9% | EKVX NSCLC 52.6% | SN12C renal 17.5% | UO-31 renal 32.9% | TK-10 renal 35.1% | ACHN renal 11.4% | CAKI-1 renal 29%

Nc1c(F)cc(-c2nc3cc(F)ccc3[se]2)cc1Br
inactive: HCT-15 colon 18.5% | SNB-75 CNS 73.4% | SNB-19 CNS 94.5% | U251 CNS 87.5% | PC-3 prostate 66.4% | SK-MEL-5 melanoma 50% | UACC-62 melanoma 47.5% | LOX IMVI melanoma 90.1% | SK-MEL-28 melanoma 106% | SK-MEL-2 melanoma 90.5% | EKVX NSCLC 32.7% | SN12C renal 88.1% | UO-31 renal 60.1% | ACHN renal 27.5% | A498 renal 31.4% | HL-60(TB) leukemia 95.9% | CCRF-CEM leukemia 95.5%
active: HT29 colon 5.05% | TK-10 renal -4.6%

O=[N+]([O-])c1cc(I)cc([N+](=O)[O-])c1
inactive: HCT-15 colon 90.2% | HT29 colon 109% | SNB-75 CNS 93.2% | SNB-19 CNS 113% | U251 CNS 107% | PC-3 prostate 92.5% | SK-MEL-5 melanoma 95.2% | UACC-62 melanoma 103% | LOX IMVI melanoma 91.8% | SK-MEL-28 melanoma 116% | SK-MEL-2 melanoma 96.8% | EKVX NSCLC 99.9% | SN12C renal 103% | UO-31 renal 108% | TK-10 renal 117% | ACHN renal 121% | A498 renal 111% | HL-60(TB) leukemia 125% | CCRF-CEM leukemia 100%

O=C1OCC2=C1C(c1ccccc1)c1cc3c(cc1N2)OCO3 (configuration not stated)
inactive: HCT-15 colon 10.9% | SNB-75 CNS 45.9% | SNB-19 CNS 36.2% | PC-3 prostate 25.9% | UACC-62 melanoma 31% | LOX IMVI melanoma 26.2% | SK-MEL-28 melanoma 64.2% | SK-MEL-2 melanoma 15.6% | EKVX NSCLC 48% | SN12C renal 21.5% | UO-31 renal 45.6% | TK-10 renal 56.9% | ACHN renal 27.1% | CAKI-1 renal 38.8% | CCRF-CEM leukemia 11.6%
active: HT29 colon 4.87% | U251 CNS 9.54% | SK-MEL-5 melanoma -39.6% | HL-60(TB) leukemia 2.29%

COC(=O)[C@@]1(C)CC[C@]2(C)CC[C@]3(C)C4=CC(=O)c5c(cc(O)c(O)c5C)[C@]4(C)CC[C@@]3(C)[C@@H]2C1
active: SK-MEL-5 melanoma 7.93%
inactive: HCT-15 colon 36.9% | HT29 colon 90.2% | SNB-75 CNS 112% | SNB-19 CNS 60.5% | U251 CNS 42% | PC-3 prostate 33.8% | UACC-62 melanoma 28.3% | LOX IMVI melanoma 50.7% | SK-MEL-28 melanoma 91.3% | SK-MEL-2 melanoma 71.6% | EKVX NSCLC 71.7% | SN12C renal 61.7% | UO-31 renal 50.6% | TK-10 renal 68.9% | ACHN renal 53.3% | A498 renal 57.1% | HL-60(TB) leukemia 38.4% | CCRF-CEM leukemia 26.9%

CCOC(=O)[C@@H](C)C[C@H](Cc1ccccc1)NC(=O)c1csc([C@@H](C[C@H](C(C)C)N(C)C(=O)[C@@H](NC(=O)[C@H]2C[C@H](O)CCN2C)C(C)C)OC(C)=O)n1
active: HCT-15 colon 9.76% | HT29 colon 0.338% | SK-MEL-5 melanoma -4.08% | HL-60(TB) leukemia -27.1% | CCRF-CEM leukemia 4.67%
inactive: SNB-75 CNS 10.6% | SNB-19 CNS 21.8% | U251 CNS 10.1% | PC-3 prostate 24.5% | UACC-62 melanoma 38.4% | LOX IMVI melanoma 18.2% | SK-MEL-28 melanoma 51.1% | SK-MEL-2 melanoma 16.8% | EKVX NSCLC 47.6% | SN12C renal 20.6% | UO-31 renal 36.1% | TK-10 renal 38.4% | ACHN renal 19.7% | CAKI-1 renal 30.9%

CN[C@]1(c2ccccc2Cl)CCCC[C@H]1NCCCN1CCN(C)CC1
inactive: HCT-15 colon 99% | HT29 colon 96% | SNB-75 CNS 82% | SNB-19 CNS 102% | U251 CNS 103% | PC-3 prostate 91.5% | SK-MEL-5 melanoma 97.7% | UACC-62 melanoma 104% | LOX IMVI melanoma 96.4% | SK-MEL-28 melanoma 112% | SK-MEL-2 melanoma 103% | EKVX NSCLC 92% | SN12C renal 97.4% | UO-31 renal 76.3% | TK-10 renal 96.4% | ACHN renal 108% | CAKI-1 renal 87.3% | HL-60(TB) leukemia 93.9% | CCRF-CEM leukemia 99.6%

CCn1cnc2c(Nc3cccc(Cl)c3)nc(N[C@@H]3CCCC[C@@H]3N)nc21
active: HCT-15 colon 6.27% | HT29 colon -4.11% | SNB-75 CNS -5.9% | SNB-19 CNS 7.42% | U251 CNS 6.89% | PC-3 prostate 4.71% | SK-MEL-5 melanoma -26.5% | LOX IMVI melanoma -8.41% | SK-MEL-2 melanoma -1.69% | SN12C renal 6.96% | UO-31 renal -13.3% | ACHN renal 0.47% | HL-60(TB) leukemia -51.6% | CCRF-CEM leukemia 2.54%
inactive: UACC-62 melanoma 10.2% | SK-MEL-28 melanoma 22.8% | EKVX NSCLC 11.8% | TK-10 renal 13.5% | CAKI-1 renal 25.1%

CN1CCC(c2c[nH]c3ccccc23)C1 (configuration not stated)
inactive: HCT-15 colon 102% | HT29 colon 100% | SNB-75 CNS 95.5% | SNB-19 CNS 95.2% | U251 CNS 98.2% | PC-3 prostate 112% | SK-MEL-5 melanoma 130% | UACC-62 melanoma 107% | LOX IMVI melanoma 88.2% | SK-MEL-28 melanoma 107% | SK-MEL-2 melanoma 87.5% | EKVX NSCLC 98.1% | SN12C renal 124% | UO-31 renal 69.1% | TK-10 renal 154% | ACHN renal 96.2% | A498 renal 113% | HL-60(TB) leukemia 104% | CCRF-CEM leukemia 98.7%

[Cl][Hg][c]1cc[c]([Hg][Cl])o1
inactive: HT29 colon 30.9% | SNB-75 CNS 54.4% | SNB-19 CNS 15.4% | PC-3 prostate 51.3% | SK-MEL-5 melanoma 39.7% | UACC-62 melanoma 47.1% | SK-MEL-28 melanoma 49.1% | SK-MEL-2 melanoma 57.9% | EKVX NSCLC 20.5% | SN12C renal 34.9% | TK-10 renal 41.8% | A498 renal 109% | HL-60(TB) leukemia 22.5%
active: HCT-15 colon -47.3% | U251 CNS -40.8% | LOX IMVI melanoma -10.3% | UO-31 renal 3.18% | ACHN renal 3.3% | CCRF-CEM leukemia 4.4%

CCOC(=O)[C@@H](C)C[C@H](Cc1ccccc1)NC(=O)c1csc([C@@H](C[C@H](C(C)C)N(C)C(=O)[C@H](CCC(C)C)NC(=O)[C@H]2CCCCN2C)OC(C)=O)n1
inactive: HCT-15 colon 15.2% | SNB-75 CNS 37.6% | SNB-19 CNS 39.9% | PC-3 prostate 13.7% | UACC-62 melanoma 40.7% | LOX IMVI melanoma 15.2% | SK-MEL-28 melanoma 64.8% | SK-MEL-2 melanoma 28.1% | EKVX NSCLC 45.6% | SN12C renal 18.9% | UO-31 renal 20.6%
active: HT29 colon -14.9% | U251 CNS 2.75% | SK-MEL-5 melanoma -25.5% | TK-10 renal -5.17% | ACHN renal 9.24% | A498 renal -11.5% | HL-60(TB) leukemia -32.3% | CCRF-CEM leukemia 9.03%
